Our source for the AC50 and outcome values is PubChem BioAssay (EPA / NIEHS).

“And” between values parts separate entries of the source, which are not always exact repeats. Identical values can stand only once. The source made the active and inactive calls. Rule for the calls: active = hit-call score of the fitted dose curve at least 0.9, where 1 is the maximum; inconclusive = response in the unintended direction; inactive = score below 0.9.

Usually AC50 stands for the concentration at which the activity in the assay is half-maximal.

The experiment relates to Thyroperoxidase (TPO), gene 54314. The experiment in a line: CCTE_Simmons_AUR_rTPO: CCTE's Amplex UltraRed Assay for Thyroperoxidase (TPO) Inhibition, Simmons Lab (AID 2283662).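 For AC50: potency for loss of signal meaning inhibition of peroxidase activity.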 The procedure: CCTE_Simmons_AUR_rTPO is a biochemical, single-readout assay that uses microsomes from rat thyroid gland in a tissue-based cell-free assay. Measurements were taken 0.5 hour after chemical dosing in a 384-well plate.CCTE_Simmons_AUR_rTPO is the assay component measured from the CCTE_Simmons_AUR_rTPO assay. It is designed to make measurements of thyroperoxidase (TPO) activity as detected with fluorescence intensity signals using the Amplex UltraRed technology as a form of enzyme activity reporter.Data from the assay component CCTE_Simmons_AUR_rTPO was analyzed at the endpoint, CCTE_Simmons_AUR_rTPO, in the positive analysis fitting direction relative to DMSO as the negative control and baseline of activity. Using a type of enzyme reporter, the Amplex UltraRed assay, loss-of-signal activity can be used to understand decreased peroxidase activity in the presence of excess […]. To generalize the intended target to other relatable targets, this assay endpoint is annotated to the oxidoreductase intended target family, where the subfamily is peroxidase.
As described previously (Paul et al., 2014), the AUR substrate was repurposed to detect peroxidase (ie, TPO) activity in the presence of excess H2O2 for the AUR-TPO assay. The reaction profile for the 384-well format AUR-TPO assay is scaled to an 80 ul assay volume containing 25 uM AUR, 300 uM H2O2, and 5 ug microsomal protein in 200 mM phosphate buffer. The assay concentration of thyroid microsomal protein was approximately […]. First, rat microsomes containing TPO and diluent 200mM potassium phosphate buffer were added to opaque, black 384-well plates (Greiner, BioExpress; Kaysville, Utah) using an automated liquid handler (BioTek MicroFlo; Winooski, Vermont) with a plastic 5 ul tubing cassette. Similarly, AUR was added next by automated liquid handling. Test compounds were administered using a HDRT as described earlier to achieve a 0.5% final DMSO concentration. Finally, H2O2 (300 uM, final concentration) was then added by the BioTek MicroFlo to initiate the reaction. Microplates were incubated at 37C in the dark for 30min. Plates were then shaken on a fluorescence plate reader (FLUOStar Optima, BMG LabTech; GmbH, Germany), and endpoint fluorescence (top read) was measured using 10 flashes per well at 544/590nm excitation/emission. Three biological replicates of technical singles were run for every chemical concentration tested. A titrated range of MMI served as a positive control for TPO inhibition on each plate of the AUR-TPO screening campaign. Test chemicals were administered as a titrated series of 8 concentrations from 5 nM up to 87.5 uM [final] for 30 minutes prior to single endpoint detection. Dimethylsulfoxide [DMSO] was used as the vehicle control. Methimazole [MMI] was used as the positive control and was administered as a titrated series of 8 concentrations from 1 nM up to 271 uM [final].
For the molecule `C1=Cc2ccccc2C1`, the AC50 was 43.6 µM (active).

Regarding `CCCCCCCC[N+](C)(CCCCCCCC)CCCCCCCC`, the AC50 is 23.7 µM (active).

As to `O=C(c1ccccc1)c1ccc(O)c(O)c1O`, the AC50 is 2.12 µM (active).

Take `CC(C)(C)c1ccc(-c2ccc(C(C)(C)C)cc2)cc1`: the result was inactive.

As to `c1ccc2c(c1)ccc1cc3c(ccc4ccccc43)cc12`, the molecule was called inactive.

Turning to `O=S1(=O)OC(c2ccc(O)cc2)(c2ccc(O)cc2)c2ccccc21`, the AC50 is 24.9 µM (active) and 22.2 µM (active).

Turning to `CC(C)(C)c1ccc(N)cc1`, the AC50 is 0.106 µM (active).

As for `CCCCC/C=C\C/C=C\CCCCCCCC(=O)OC`, the AC50 is 43.8 µM (active).

`C1CN(SSN2CCOCC2)CCO1`: the AC50 is 4.25 µM (active).

On to `Cc1ccc(N/N=c2\c(=O)cc/c(=N/Nc3ccc(S(=O)(=O)O)cc3)c2=O)c(C)c1`, for which the AC50 was 28.9 µM (active).

On to `CC/C=C\C/C=C\C/C=C\CCCCCCCC(=O)O`, for which the AC50 was 28.7 µM (active).

With `CCCCCCCCCCCCCOP(=O)(O)O`, the result was inactive.

For `CN(C)c1ccc(C(=N)c2ccc(N(C)C)cc2)cc1`, the AC50 is 31.6 µM (active).

As for `CCN(CCC#N)c1ccc(N=Nc2c(Cl)cc([N+](=O)[O-])cc2Cl)cc1`, the AC50 was 37.9 µM (active).

With `O=S(=O)(O)c1ccccc1C=Cc1ccc(-c2ccc(C=Cc3ccccc3S(=O)(=O)O)cc2)cc1`, the AC50 was 44.4 µM (active).

Consider `COC(=O)c1c(C)cc(O)c(C)c1O`, for which the AC50 was 11.6 µM (active).

Consider `CNC(=S)NN`, for which the AC50 is 22.5 µM (active).
